Laboratory results: PubChem BioAssay (NCI)
About 79,000 compounds went through this panel and 15% of them were active in at least one assay; those are over-represented in the sample as a whole. Unmarked numbers belong to inactive results. The source made the active and inactive calls. Cut-off read from the data, not from the text of the source: active = growth inhibition above about 70%; inactive = the rest.

Experiment: NCI Yeast Anticancer Drug Screen. Data for the mec2-1 strain (AID 157)
Conditions: S. cerevisiae mec2-1 strain, active compounds read high
Protocol: Growth inhibition of yeast strains with defined genetic alterations is measured as a screen for potential anti-cancer activity. Selected strains with alterations in DNA damage repair or cell cycle control were exposed to compounds and growth inhibition was measured relative to vehicle treated controls. The strain used in this assay is mec2-1

[1] = at 5.0 µM (retest, dose inferred, filed as 0.5)
[2] = at 50.0 µM (retest, dose inferred, filed as 5.0)

Structure (SMILES)	growth inhibition [1] [%]	growth inhibition [2]	growth inhibition (at 50.0 µM)
COc1cc(-c2oc(C=Nc3ccccc3)c([N+](=O)[O-])c2-c2ccc(O)c(OC)c2)ccc1O	19	38%	-7.5%
O=c1c(Cl)c(Cl)c(=O)c2sc3cc(Cl)ccc3[nH]c1=2	3	27%	95% (active)
O=c1c2cccc3cccc(c4oc5c6cccc7cccc(c(=O)c5c14)c76)c32	13	97% (active)	88.5% (active)
O=[N+]([O-])c1ccc2c(c1)[n+]([O-])c1[nH]c3ccccc3c1[n+]2[O-] (tested in a mixture with another compound)	55	89% (active)	87.4% (active)
CC(=O)OCC1OC(N2CCc3cc([N+](=O)[O-])ccc32)C(OC(C)=O)C(OC(C)=O)C1OC(C)=O (configuration not stated)	-19	20%	-1.35%
CCCCCCCN=C(N)c1ccc(C(=O)OC2CCCCC2)cc1	17	89% (active)	98% (active)
CC[n+]1cnc(N)c2c(-c3ccc(Cl)cc3)cn(-c3ccc(C)cc3)c21	-4	99% (active)	95.5% (active)
CCOC(=O)c1[nH]c2c([N+](=O)[O-])cccc2c1[N+](=O)[O-]	-16	16%	98% (active)
CCCCOC(=O)C#CC(=O)OCCCC	-45	-46%	99.5% (active)
O=C(NCCl)Nc1ccccc1	5	82% (active)	62.8%
COc1ccc(N(C)Sc2ccccc2)cc1	18	65%	49.1%
N#Cc1ccccc1NC1OCC(O)C(O)C1O (configuration not stated)	-45	-45%	-3.35%
CC(C)C1=C(O)c2ccccc2C(=O)C1=O	13	94% (active)	78.7% (active)
Cc1cc2nc3n(c2cc1C)C(c1c(F)cccc1F)SC3 (configuration not stated)	16	12%	-14.7%
